Test results reported in PubChem BioAssay (NCATS).
“And” between values parts separate entries of the source, which are not always exact repeats. Equal entries are not always repeated. Records with an inconclusive call do not appear. A call without a number means that no potency is given here. The source made the active and inactive calls. Calls follow the shape of the dose curve; as a rule, active = well fitted curve in the direction sought with a large enough effect; inconclusive = small, poorly fitted or top-dose-only effect, or another doubt; inactive = no such curve, though single readings can be large; an effect the other way counts as inactive or inconclusive.

Experiments:
[1] = molecular target: Glutathione peroxidase 1 (Homo sapiens) (UniProt P07203); assay: Primary qHTS Assay for Inhibitors of Recombinant Selenoprotein Glutathione Peroxidase 1 (GPX1) (AID 1845191); also: nearly all actives have a fitted effect of over 65% in size; also: potency is read from the fitted curve at half-maximal effect
Chain of Glutathione peroxidase 1 (Homo sapiens) (P07203 whole entry, looked up): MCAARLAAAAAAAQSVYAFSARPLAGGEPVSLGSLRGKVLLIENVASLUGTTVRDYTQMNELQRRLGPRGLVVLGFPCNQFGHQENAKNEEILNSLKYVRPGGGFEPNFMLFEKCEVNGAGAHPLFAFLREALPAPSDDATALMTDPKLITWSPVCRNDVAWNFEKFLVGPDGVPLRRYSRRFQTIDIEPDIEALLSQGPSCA
Procedure, shortened: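 GR-coupled readout: NADPH consumption tracked by fluorescence, ex 340/em 450 nm, at t=0 and after 15 min at RT. Final mix 10 nM GPX1, 1 mM GSH, 0.5 mM CHP, 0.5 mM NADPH, 100 nM GR, 0.01% BSA, following 30 min enzyme–compound preincubation.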

[2] = molecular target: Phospholipid hydroperoxide glutathione peroxidase GPX4 (Homo sapiens) (UniProt P36969); assay: Primary qHTS Assay for Inhibitors of Recombinant Selenoprotein Glutathione Peroxidase 4 (GPX4) (AID 1845192); also: nearly all actives have a fitted effect of over 65% in size; also: potency is read from the fitted curve at half-maximal effect
Chain of Phospholipid hydroperoxide glutathione peroxidase GPX4 (Homo sapiens) (P36969 whole entry, looked up): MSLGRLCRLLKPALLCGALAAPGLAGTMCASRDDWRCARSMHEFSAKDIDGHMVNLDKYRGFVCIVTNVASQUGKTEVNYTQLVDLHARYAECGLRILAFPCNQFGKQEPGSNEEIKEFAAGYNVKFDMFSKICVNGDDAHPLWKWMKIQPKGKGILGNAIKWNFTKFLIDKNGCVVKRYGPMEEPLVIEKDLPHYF
Procedure, shortened: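 Steps: GPX4 plus compound, 30 min RT; add GR/GSH/NADPH master mix; start with cumene hydroperoxide; read 340/450 nm fluorescence at 0 and 15 min. Finals were 200 nM GPX4, 1 mM GSH, 0.5 mM CHP, 0.5 mM NADPH, 100 nM GR.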

[3] = molecular target: Luciferin 4-monooxygenase (Photinus pyralis) (UniProt P08659); assay: Primary firefly luciferase (FLuc) qHTS assay for identification of artifact compounds. (AID 1845220); also: nearly all actives have a fitted effect of over 60% in size
Procedure, shortened: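 Titrated compounds were incubated 15 min at RT, protected from light, with luciferin and ATP at 10 uM; reaction started with 10 nM FLuc, luminescence imaged at 5 min, and concentration-response fitted by Hill equation.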

[4] = Primary fluorescence-based thiol-reactive (MSTI) qHTS assay for identification of artifact compounds. (AID 1845221); also: nearly all actives have a fitted effect of over 65% in size; also: potency is read from the fitted curve at half-maximal effect
Procedure, shortened: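 MSTI probe at 4 uM final in 2% DMSO/PBS pH 7.4; compounds, 1 h at room temperature in dark. Fluorescence Ex/Em 525/598 nm, normalised to Acetyl-MSTI and MSTI, fitted to 4-parameter Hill.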

[5] = tested on: Nanoluciferase (engineered Oplophorus gracilirostris luciferase); assay: Primary Nanoluciferase (NLuc) qHTS assay for identification of artifact compounds. (AID 1845222);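 also: NLuc secreted into diluted conditioned medium of S16 cells; series mostly up to about 54 µM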
Procedure, shortened: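 qHTS format, against NLuc in S16 cell-conditioned medium. Nano-Glo substrate 1:100 was added after 15 min at room temperature. Luminescence was taken after a further 5 min.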

| SMILES | Potency [1] | Potency [2] | Potency [3] | Potency [4] | Potency [5] |
| --- | --- | --- | --- | --- | --- |
| NCCCNCCCCNC(=O)C(O)NC(=O)CCCCCCN=C(N)N (stereo not given) | inactive | inactive |  |  |  |
| Cc1nc(Nc2cnn(C3CCNCC3)c2)nc2c1N(C)C(=O)c1cc3ccccc3cc1N2C | inactive | inactive | inactive | inactive |  |
| CN(C)Cc1ccccc1 | inactive | inactive |  |  |  |
| CCNc1nc(Nc2cc(F)c(C(=O)N3CCOCC3)cc2OC)ncc1C(F)(F)F | inactive | inactive | inactive | inactive | inactive |
| CC(C)(C)NC(=O)[C@H]1CC[C@H]2[C@@H]3CC[C@H]4NC(=O)CC[C@]4(C)[C@H]3CC[C@]12C | inactive | inactive | inactive | inactive | inactive |
| CN1CCN(c2ccc(-c3cccc(CN4CCOCC4)c3)cc2NC(=O)c2c[nH]c(=O)cc2C(F)(F)F)CC1 | inactive | inactive | inactive | inactive | inactive |
| CCc1cccc(CC)c1-n1c(C=C(C)C)c(C(=O)N2CCNCC2)cc(-c2nc(-c3ccc(C(F)(F)F)cc3)cs2)c1=O | inactive | inactive | inactive | inactive | inactive |
| CN1CCN(CCCN2c3ccccc3Sc3ccccc32)CC1 | inactive | inactive |  |  |  |
| Cc1cc(N2CCN(C(=O)Oc3ccc(-c4ccccc4)cn3)CC2)c2ccccc2n1 | inactive | inactive | inactive | inactive | inactive |
| Cc1cc2c(c(=O)o1)C=C1CC[C@H]([C@H](C)Cn3cnc(=N)c4[nH]cnc43)C[C@@H]1O2 | inactive | inactive | inactive | inactive | inactive |
| O=C(Cn1c(=O)sc2ccc(Cl)cc21)N1CCN(CCO)CC1 | inactive | inactive |  |  |  |
| COc1cc(Br)c(S(=O)(=O)Nc2ccc(Cl)c(O[C@@H]3CCN(C)C3)c2)cc1OC | inactive | inactive | inactive | inactive | inactive |
| COC1CC/C=C(\C)C(=O)Nc2cc(O)cc(c2)CC(C)CC(OC)C(O)C(C)/C=C(\C)C1OC(N)=O (stereo not given) | inactive | inactive | inactive | inactive |  |
| C[C@@H]1COCCN1c1cc(=O)n2c(n1)N(Cc1cncc(Cl)c1)[C@H](C(F)(F)F)CC2 | inactive | inactive |  |  |  |
| O=C(Cn1cnnn1)N[C@@H]1C(=O)N2C(C(=O)O)=C(CSc3nncs3)CS[C@H]12 | 18 µM (active) | inactive |  |  |  |
| C/C(=C\Cc1c(O)c(Cl)c(C)c(C=O)c1O)CC/C=C(\C)[C@H]1CC(=O)C(C)(C)O1 | inactive | inactive | inactive |  |  |
| CO/N=C(\C(=O)N[C@@H]1C(=O)N2C(C(=O)OCOC(=O)C(C)(C)C)=C(/C=C\c3scnc3C)CS[C@H]12)c1csc(N)n1 | 4.53 µM (active) | 14.1 µM (active) |  |  |  |
| O=C1C(c2[nH]c3ccc(S(=O)(=O)O)cc3c2O)=Nc2ccc(S(=O)(=O)O)cc21 | inactive | inactive |  |  |  |
| O=S(=O)(NCc1ccccn1)c1ccc(Br)c2ccccc12 | inactive | inactive | inactive | inactive |  |
| COc1cc(C(N)=O)nc(-c2ccccn2)c1O | inactive | inactive | inactive | 23.8 µM (active) | inactive |
| C=C1CC2C3CCC4=CC(=O)C=C[C@]4(C)[C@@]3(F)[C@@H](O)C[C@]2(C)[C@@]1(O)C(=O)COC(C)=O (stereo not given in full) | inactive | inactive |  |  |  |
| CC(=O)O[C@H]1CC[C@@]2(C)C(=CC[C@H]3[C@@H]4CC[C@H](C(C)=O)[C@@]4(C)CC[C@@H]32)C1 | inactive | inactive |  |  |  |
| CCn1nc(C2CCN(C(=O)CCO)CC2)nc1-c1cnc(N)c(-c2nnc(C(C)(C)C)o2)n1 | 20.2 µM (active) and 20.5 µM (active) | 14.3 µM (active) | inactive | inactive | inactive |
